Shown is part of a subset that was picked to be rich in hits.
TTR transcr act: activators of transthyretin transcription | SH-SY5Y TTR promoter Gaussia luciferase, luminescence; 100% = recombinant luciferase protein wells | activation, % at 16.7 µM | actives 1.3% (n = 92,000) | AID 1117267;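 active = activation above the mean of all tested compounds plus 3 SD, cut at about 9.5% in these data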;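 note: cells exposed to compounds for one day before reading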
TTR inh HuH7: counter-screen for TTR activators: TTR transcription inhibitors in HuH7 cells | actives 4% (n = 1,100) | shares compounds with TTR transcr act | HuH7 TTR promoter-Gaussia luciferase reporter, luminescence | inhibition, % at 16.7 µM | AID 1117279;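 active = average inhibition above the solvent-only control wells' mean plus 3 SD, cut at about 15% in these data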;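 note: inhibitors lower well luminescence so higher value means more inhibition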
TTR act confirm: confirmation of human transthyretin transcription activators | 1,100 tested, under 10 active | shares compounds with TTR transcr act | SHSY5Y TTR promoter Gaussia luciferase, luminescence; 100% = purified Lucia enzyme wells, no cells | activation, % at 16.7 µM;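 active = mean activation above a set limit taken from the earlier primary screen, cut at about 11% in these data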
Each line names hits and unclear results; the compound was inactive in the other large screens (follow-up assays come after a bar, where shown).

Cc1c(-c2ccccc2Cl)nc2ccccc2c1C(=O)O	none
Cc1ccc(-c2c(NC(=O)Nc3ccccc3)nc3ncccn23)cc1	none
COC(=O)c1sccc1NC(=O)Nc1cc(C)cc(C)c1	none
NC(=O)c1ccccc1N/C=C1\CCCCC1=O	none
Cc1cc(C)nc(SCCC(=O)Nc2cccc3ccccc23)n1	TTR transcr act 13 | TTR inh HuH7 inactive | TTR act confirm inactive
COc1cccc(C(=O)OCC(=O)N2CCc3ccccc3C2)c1	none
COC(=O)c1cccc(NC(=O)c2cccc([N+](=O)[O-])c2)c1	none
O=C(Nc1ccc(F)cc1)OCc1cn(Cc2cccc(F)c2)nn1	none
COc1ccc(Sc2nnc(-c3ccccc3)cc2C#N)cc1	TTR transcr act 10 | TTR inh HuH7 inactive | TTR act confirm inactive
CCc1c(C)n([O-])c2c([n+]1=O)CCC2	TTR transcr act 12 | TTR inh HuH7 inactive | TTR act confirm inactive
C[C@H](O)[C@@H]1CN2CCc3c([nH]c4ccccc34)[C@@H]2C[C@@H]1N(C)C(=S)Nc1ccc(C#N)cc1	none
Oc1ccc(/C=N/NC(=S)Nc2cccnc2)cc1O	none
O=C(COc1ccc(S(=O)(=O)NC2CCCCC2)cc1)NC1CC1	none
CCCc1nc2ccc(C)cn2c1Cc1ccsc1	none
Cc1ccccc1NC(=O)c1ccccn1	none
COCc1cc(CNC(=O)C2CCC(=O)N(Cc3ccccc3OC)C2)[nH]n1 (stereo not given)	none
Cc1ccc(C(=O)OCC(=O)Nc2cccc(S(=O)(=O)NC3=NCCCCC3)c2)c(C)c1	none
O=C(Nc1ccc2ccccc2c1)C1CC2CCC1C2 (stereo not given)	none
COc1ccccc1OCCN1C(=O)S/C(=C\c2ccco2)C1=O	TTR transcr act 10 | TTR inh HuH7 inactive | TTR act confirm inactive
COc1ccc(NC(=O)C2(C)CCN2C(=O)C(C)C)cc1F (stereo not given)	none
C#CCNC(=O)C[C@H]1C[C@@]2(C(=O)OC)C(=C[C@H](C(C)C)O[C@@H]2C2CC2)N(Cc2ccc3c(c2)OCO3)C1=O	none
O=C(COC(=O)CCN=C1NS(=O)(=O)c2ccccc21)NNC(=O)c1ccc(Cl)cc1	none
CN(CC(=O)Nc1ccc(S(N)(=O)=O)cc1)C1CCCCC1	none
COc1ccc2[nH]c3c(N4CCc5ccccc5C4)ncnc3c2c1	none
CC(C)CNS(=O)(=O)/C=C/c1cc2c(cc1CNC(=O)OC(C)(C)C)OCO2	none
Cc1cc(C(=O)OCC(=O)Nc2cccc(S(=O)(=O)N(C)C)c2)c2ccccc2n1	none
O=C(c1ccccc1)N(Cc1nc2ccccc2c(=O)[nH]1)C1CCCC1	none
CCS(=O)(=O)N1CCN=C1SCc1ccccc1	none
CC(=O)Nc1cccc(C(=O)N(CCc2ccccc2)Cc2ccccc2)c1	none
Cc1ccc(Oc2ccc(NS(=O)(=O)c3cccc(C(=O)O)c3)cc2)cc1	none
CC(C)NC(=O)N(C)C[C@H]1Oc2cc(Br)ccc2S(=O)(=O)N([C@H](C)CO)C[C@H]1C	none
OC(COC(c1ccc(Cl)cc1)c1ccc(Cl)cc1)CN1CCN(c2ccccn2)CC1 (stereo not given)	none
CN(CC1CCOCC1)C(=O)CC1C(=O)NCCN1Cc1cccc(Oc2ccccc2)c1 (stereo not given)	none
CCCCOCCCNC(=O)C[C@H]1C[C@@]2(C(=O)OC)C(=C[C@H](C(C)C)O[C@@H]2C2CC2)N(CCc2ccc(OC)c(OC)c2)C1=O	none
COC(=O)c1ccc2nc(-c3ccc(F)cc3)c(Cc3ccccc3)n2c1	none
CC/C(Cc1ccccc1)=N\NC(=O)c1cc([N+](=O)[O-])cc([N+](=O)[O-])c1	none
COc1ccc(CC(=O)NCc2ccccc2)cc1OC	none
COC(=O)c1ccc(NC(=O)CCN2CCCCC2)cc1	TTR transcr act 10.1 | TTR inh HuH7 inactive | TTR act confirm inactive
Cc1ccc(NC(=O)c2ncn(CCCNCc3ccccc3)n2)cc1C	TTR transcr act 13 | TTR inh HuH7 inactive | TTR act confirm inactive
COc1ccc(C(=O)N2CCN(c3ncccn3)CC2)cc1[N+](=O)[O-]	none
CCOc1cc(/C=C(\C#N)C(=O)NCC2CCCO2)ccc1O (stereo not given)	none
CCCS(=O)(=O)N1CCN=C1SCc1cccnc1	TTR transcr act 15 | TTR inh HuH7 inactive | TTR act confirm inactive
Cc1cc(C)cc(OCC(=O)O/N=C(\N)c2ccccn2)c1	none
c1ccc2c(c1)ccc1nnnn12	none
Cc1ccc(S(=O)(=O)N2[C@@H](c3ccc(F)cc3)C(C(=O)O)=CC[C@H]2c2cccs2)cc1	none
C[C@H]1[C@@H](NC(=O)C2CCCCC2)CC[C@@]23CCCN2C(=O)CCC[C@@H]13	none
COc1ccc(SCCc2nnc(-c3ccccc3)o2)cc1	none
O=C(CC1CC2CCC1C2)NCc1cccs1 (stereo not given)	TTR transcr act 18 | TTR inh HuH7 inactive | TTR act confirm inactive
Cc1cccc(C)c1-n1nnnc1C1(C)CN(S(C)(=O)=O)CC(=O)N1Cc1ccc(F)cc1 (stereo not given)	none
O=C(NCc1ccccc1Cl)NC(=O)c1ccccc1	none
CCOC(=O)C1(C)CCCN1C(=O)c1cncc(Br)c1 (stereo not given)	none
CC1(C(=O)O)CCCN1C(=O)c1ccco1 (stereo not given)	none
CC1C(=O)N(Cc2cn(CCC3OCCO3)nn2)CCS(=O)(=O)N1Cc1ccc(-c2cccc(N(C)C)c2)cc1 (stereo not given)	TTR transcr act 37 | TTR inh HuH7 inactive | TTR act confirm inactive
O=C(O)CCCc1nc2ccccc2s1	none
CCCCCn1nnnc1C1(C)CN(S(C)(=O)=O)CC(=O)N1Cc1ccco1 (stereo not given)	none
CC1C(=O)N(Cc2cn(CCC3OCCO3)nn2)CCS(=O)(=O)N1Cc1ccc(-c2ccc(F)cc2)cc1 (stereo not given)	none
Cc1ccccc1C(=O)NCC(=O)NNC(=O)c1cccc(Cl)c1	TTR transcr act 19 | TTR inh HuH7 inactive | TTR act confirm inactive
CN(Cc1nccn1C)C(=O)C1CCC(=O)N(CCc2ccc(Cl)cc2)C1 (stereo not given)	none
O=C(Nc1ccccc1)c1cc(C2CCCN(C(=O)C3CC3)C2)on1 (stereo not given)	TTR transcr act 10.0 | TTR inh HuH7 inactive | TTR act confirm inactive
Cc1cc(N2CCOCC2)nc2ccc(NC(=O)C3CCCCC3)cc12	none
CCc1nc(N)nc(N)c1-c1ccc(Cl)c(N=[N+]=[N-])c1	none
Fc1ccc(NC2CCC23CCC(c2ccccc2)CC3)cc1C(F)(F)F (stereo not given)	none
COc1ccc(-c2nc(SCC(=O)NC3CCCC3)c(-c3ccc(OC)cc3)[nH]2)cc1	none
CC(=O)Nc1nc(-c2ccc(Cl)cc2)nc(C)c1C(C)=O	TTR transcr act 35.8 | TTR inh HuH7 inactive | TTR act confirm inactive
COc1cc(C(=O)Nc2cccc(-n3cnnn3)c2)cc(OC)c1OC	none
COc1ccccc1-n1cnc2c(c1=O)c1nc3ccccc3nc1n2CCc1ccccc1	none
Cc1ccc(CC(=O)NC2CCCc3ccccc32)cc1C (stereo not given)	none
C[C@H]1[C@@H](OC(=O)NCc2ccco2)CC[C@@]23CCCN2C(=O)CCC[C@@H]13	none
Cc1cc(Br)c(NC(=O)CCNC(=O)OCc2ccccc2)cc1C	none
COCCNC(=O)C(c1ccc(F)cc1)N(CC1CCCO1)C(=O)CCC(=O)Nc1ccccn1 (stereo not given)	none
Nc1nc(NCCCN2CCOCC2)nc(Nc2ccc(Cl)cc2)c1[N+](=O)[O-]	TTR transcr act 13 | TTR inh HuH7 inactive | TTR act confirm inactive

Bioassay records from PubChem.
